Experimental data as given in PubChem BioAssay (NCI).
The panel holds about 83,000 compounds, 20% with a hit somewhere; the sample as a whole holds those more often.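 Single-dose data. Exposure time 48 hours. Values below 10 considered active.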 Values without a mark were called inactive. Active and inactive are the calls of the source.

Assays:
Assay in all cases: NCI-60 one-dose screen, 48 h (100 = growth as untreated, 0 = no growth, -100 = all killed)
DU-145 prostate = details: 10 µM unless noted
K-562 leukemia = details: 10 µM unless noted
MALME-3M melanoma = details: 10 µM unless noted
MDA-MB-231 breast = details: 10 µM unless noted
SF-268 CNS = details: 10 µM unless noted
SF-295 CNS = details: 10 µM unless noted
SF-539 CNS = details: 10 µM unless noted
UACC-257 melanoma = details: 10 µM unless noted
M14 melanoma = details: 10 µM unless noted
HCT-15 colon = details: 10 µM unless noted
HT29 colon = details: 10 µM unless noted
SNB-75 CNS = details: 10 µM unless noted
SNB-19 CNS = details: 10 µM unless noted
U251 CNS = details: 10 µM unless noted
PC-3 prostate = details: 10 µM unless noted
SK-MEL-5 melanoma = details: 10 µM unless noted
UACC-62 melanoma = details: 10 µM unless noted
LOX IMVI melanoma = details: 10 µM
SK-MEL-28 melanoma = details: 10 µM unless noted
RXF 393 renal = details: 10 µM unless noted

| Compound | growth (DU-145 prostate) [%] | growth (K-562 leukemia) | growth (MALME-3M melanoma) | growth (MDA-MB-231 breast) | growth (SF-268 CNS) | growth (SF-295 CNS) | growth (SF-539 CNS) | growth (UACC-257 melanoma) | growth (M14 melanoma) | growth (HCT-15 colon) [%] | growth (HT29 colon) | growth (SNB-75 CNS) | growth (SNB-19 CNS) | growth (U251 CNS) | growth (PC-3 prostate) | growth (SK-MEL-5 melanoma) | growth (UACC-62 melanoma) | growth (LOX IMVI melanoma) | growth (SK-MEL-28 melanoma) | growth (RXF 393 renal) [%] |
| --- | --- | --- | --- | --- | --- | --- | --- | --- | --- | --- | --- | --- | --- | --- | --- | --- | --- | --- | --- | --- |
| CCCCCCCCCCCC[n+]1ccccc1 (tested in a mixture with another compound) | 11.7 | -33.3% (active) | -38.3% (active) | -30.4% (active) | -8.98% (active) | -35.1% (active) | -10.5% (active) | -52.3% (active) | -56.6% (active) | 38.5 | -30.1% (active) | -45.9% (active) | -10.2% (active) | -24.1% (active) | -61.8% (active) | -98.5% (active) | -62.3% (active) | -58.3% (active) | -19.1% (active) | – |
| Cc1nnc(N/N=C/c2ccc([N+](=O)[O-])o2)[nH]c1=O | 19.4 | 10.7% | -30.8% (active) | 28.7% | 19.4% | -40.4% (active) | -8.83% (active) | 33.5% | 26.2% | 15.7 | 27.5% | 42.3% | 11.6% | 4.33% (active) | 3.62% (active) | -24.3% (active) | 10.6% | 11% | 25.4% | – |
| O=[N+]([O-])C=C(c1ccccc1)c1ccccc1 | 87.7 | 29.4% | 80.2% | – | 85.7% | 89.3% | 88.2% | 84% | 79.4% | 42.7 | 91.7% | 59.4% | 85.5% | 80.1% | 76.5% | 88.3% | 56.9% | – | 90.4% | 78.5 |
| Oc1ccc2c(c1)CCc1ccccc1-2 | 109 | 121% | – | 111% | 92.1% | 96.3% | 89.9% | 99.2% | 102% | 92.6 | 95% | 56.1% | 102% | 95.9% | 99.2% | 97.8% | 104% | 107% | 105% | 92.6 |
| Cc1ccc(N2C(=O)C=CC2=O)cc1 | 119 | 0.664% (active) | – | 97.6% | 106% | 115% | 112% | 103% | 101% | 114 | 96.3% | 89.6% | 95.4% | 102% | 97.4% | 91.2% | 104% | 97.7% | 112% | 99.7 |
| CN(C)c1ccc2cc3c(cc2c1)Oc1ccccc1N3.[Cl][Zn][Cl] | 90.9 | 12.1% | – | 0.0703% (active) | 83.8% | 97.2% | 99.9% | 81.5% | 102% | 48.5 | 97.3% | 103% | 114% | 78.7% | 81.1% | 70.6% | 65% | 32% | 111% | 95.6 |
| O=C1C=CC(=O)N1c1ccc(O)cc1 | 117 | 91.1% | – | 94.7% | 109% | 114% | 111% | 106% | 105% | 102 | 112% | 98.1% | 103% | 99.9% | 98.3% | 102% | 95.4% | 99.8% | 107% | 110 |
| COc1cc([C@@H]2c3cc4c(cc3[C@H](OC3OC5COC(c6ccccc6)OC5C(O)C3O)[C@H]3COC(=O)[C@H]23)OCO4)cc(OC)c1OC (stereo partly specified) | 57 | 15.9% | – | 66.3% | 29.3% | 35.8% | 19.4% | 57.5% | 33.2% | 41.1 | 23.2% | 75.9% | 79.9% | 55.8% | 8.28% (active) | -33.3% (active) | 79.4% | 30.2% | 58.3% | 65.7 |
